Only some compounds are listed: those with a hit (about 21% of all), similar ones and a draw of the others.
DT40 TDP1 CPT: DT40-hTDP1 cell growth loss with CPT. chicken DT40 Tdp1-/-;hTDP1 cells + 20 nM CPT, ATP luminescence, 48 h. Potency, µM (highest dose often 46.2 µM), without a hit: top-dose activity change, negative = growth inhibition, actives largely listed as inhibitors. 420,000 compounds, 12% hits; also: potency is read from the fitted curve at half-maximal effect; % is scaled to controls: 0 for no effect and ±100 for the full control effect; nearly all actives have a fitted effect of over 55% in size
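Chicken DT40 Tdp1-/- cells complemented with human TDP1, 400 cells/well, exposed to compounds plus 20 nM camptothecin for at least 48 h at 37 C; viability read as ATP content by CellTiter-Glo luminescence.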
D3 ag: activates the human D3 dopamine receptor | AID 652048 | 410,000 compounds, 0.58% hits | max activation, % | D3R DiscoveRx beta-arrestin cells, luminescence, 90 min; in the data active = max activation above about 30%; also: 0% is about no effect
Target sequence (P35462 whole entry, looked up): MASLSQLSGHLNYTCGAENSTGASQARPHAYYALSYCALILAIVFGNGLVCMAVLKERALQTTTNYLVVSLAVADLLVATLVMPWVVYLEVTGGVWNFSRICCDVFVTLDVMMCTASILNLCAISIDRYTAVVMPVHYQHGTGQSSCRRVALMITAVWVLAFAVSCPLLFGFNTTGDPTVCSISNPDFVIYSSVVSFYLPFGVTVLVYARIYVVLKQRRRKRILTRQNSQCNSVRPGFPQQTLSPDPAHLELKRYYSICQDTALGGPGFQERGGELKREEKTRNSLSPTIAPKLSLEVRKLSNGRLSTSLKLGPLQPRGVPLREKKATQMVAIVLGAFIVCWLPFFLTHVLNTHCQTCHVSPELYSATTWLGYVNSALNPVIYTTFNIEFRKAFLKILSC
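Agonist-mode cell screen: cells plated at 1500/well and incubated overnight at 37 °C, then exposed to library compounds for 90 min at 37 °C. Detection reagent was added for 30–60 min at room temperature, and luminescence was read.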
TDP1 cell noCPT: qHTS for Inhibitors of human tyrosyl-DNA phosphodiesterase 1 (TDP1): qHTS in cells in absence of CPT | DT40 Tdp1-/- hTDP1 cells, no CPT, ATP luminescence, 48 h | 420,000 compounds, 15% hits | Potency, µM (titrated, usually from 46.2 µM), inactives show top-dose activity change, negative = growth inhibition, hits mostly inhibitors | AID 686978, 2013; also: potency is read from the fitted curve at half-maximal effect; % is scaled to controls: 0 for no effect and ±100 for the full control effect; nearly all actives have a fitted effect of over 55% in size
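Compound effects on proliferation are scored in DT40 Tdp1-/-;hTDP1 cells in the absence of CPT. ATP levels (CellTiter-Glo luminescence) are recorded after a ≥48 hr, 37 °C incubation.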
IL1B secr inh: inflammasome signaling inhibition, IL-1 beta readout; THP-1 LPS/ATP IL-1B secretion, AlphaLISA, 16 h; active compounds read low; activity change, % at 57.5 µM; AID 743279; 360,000 compounds, 4.7% hits; in the data active = activity change below about -50%; inconclusive = mostly about -30% to -49%; also: % is scaled to controls: 0 for no effect and ±100 for the full control effect
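THP-1 cells pretreated 1 hr with compounds (up to 57.5 uM final), then stimulated with LPS (250 ng/mL final) plus ATP (1.25 mM final); secreted IL-1B measured by AlphaLISA after 16 hr, decreased signal indicating inhibition.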
ClpP mod: qHTS Assay for Activators of ClpP. purified B. subtilis ClpP, FRET peptide cleavage, 20 min. AID 651965, 2013. 340,000 compounds, 1.9% hits. Potency, µM (doses to about 57.5 µM), without a hit: at the highest dose activity change, negative = active; active = well fitted falling curve with a large enough effect; inconclusive = small, poorly fitted or top-dose-only effect; inactive = no such curve, though single readings can be large or run the other way; also: potency is read from the fitted curve at half-maximal effect; the source files actives as falling curves though it sought activators and does not explain the sign; nearly all actives have a fitted effect of over 65% in size
Target sequence (P80244 whole entry, looked up): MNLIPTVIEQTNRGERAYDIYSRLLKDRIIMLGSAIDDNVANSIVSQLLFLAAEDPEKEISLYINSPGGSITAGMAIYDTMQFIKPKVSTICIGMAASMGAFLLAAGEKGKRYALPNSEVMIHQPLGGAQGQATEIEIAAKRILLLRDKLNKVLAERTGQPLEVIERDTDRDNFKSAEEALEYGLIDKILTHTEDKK
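FRET quenching reversal measured ClpP activation: 10 microg/mL B. subtilis ClpP at pH 8 with the FRET-FV decapeptide, read at 430 nm after 320 nm excitation. The 20-min minus 0-min signal was scaled between DMSO/no-enzyme wells and ADEP (5.8 microM final).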
D3 antag: D3 dopamine receptor (human) antagonism | D3R cells, DiscoveRx beta-arrestin luminescence, antagonist mode; active compounds read low | P35462 | 360,000 compounds, 2.5% hits | max response, negative = inhibition, %; in the data active = max response below about -50%; inconclusive = no clear call, values can overlap the other calls; also: % is scaled to controls: 0 for no effect and ±100 for the full control effect
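Cells expressing the human receptor were seeded at 1500 cells/well, incubated overnight at 37 degrees C in 5% CO2, then exposed to library compounds with dopamine controls for 90 minutes at 37 degrees C before luminescent detection.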
* hit, by the source's call; ? = inconclusive; · = not tested or not shown. Unless noted, calls follow the shape of the dose curve; as a rule, active = well fitted inhibition curve with a large enough effect; inconclusive = small, poorly fitted or top-dose-only effect; inactive = flat fitted curve, though single readings scatter.

SMILES	DT40 TDP1 CPT	D3 ag	TDP1 cell noCPT	IL1B secr inh	ClpP mod	D3 antag
COc1ccc(NC(=O)Cn2c(SCc3ccc(C)cc3)nc3cccnc32)c(OC)c1	15µM*	39*	?	·	39%	·
Cc1ccc(CNC(=O)Cc2ccc(-n3cccc3)cc2)cc1	1.3µM*	3	0.82µM*	-13	1%	7
Cc1ccc(Cn2cc(CCC(=O)NCc3ccccc3F)c3ccccc32)cc1	-12%	9	-23%	·	?	·
O=C(CSc1ccc(-c2ccc(Cl)cc2)nn1)N1CCCc2ccccc21	?	5	?	-5	-1%	-12
C=CCn1c(O)c(N=NC(=O)CNC(=O)/C=C/c2ccc(OC)cc2)c2ccccc21	-18%	-11	?	18	·	-29
O=C(c1ccc(Cl)cc1)C1CCN(C(=O)c2ccccc2)CC1	?	4	15µM*	?	1%	-2
CCn1c(C)nc2cc(C(=O)N/N=C/c3cccc(O)c3O)ccc21	15µM*	15	9.2µM*	108	·	12
Cc1cc(Cl)ccc1N=c1ssnc1Cl	13µM*	3	16µM*	?	1%	?
COCC(=O)N1CCC2(CCN(Cc3ccncc3)CC2)CC1	22%	·	3%	·	·	·
CCOC(=O)c1c(NC(=O)CN2C(=O)CN(C)C2=O)sc(C)c1C	-20%	8	?	7	·	4
CCOC(=O)/C=c1\s/c(=C\c2c(OC)ccc3ccccc23)c(=O)n1CC(=O)NCC1CCCO1 (configuration not stated)	?	9	21µM*	31	-2%	-28
CC(C)(C)c1cc(/C=N/NC(=O)C[n+]2ccccc2)cc(C(C)(C)C)c1O	?	-2	-1%	-10	1%	10
COc1ccc(C(=O)CC(=O)c2ccc(F)cc2)cc1	-22%	-15	?	-53*	14%	-4
Cc1nccn1CC(=O)N/N=C/c1c[nH]c2ccccc12	-23%	-9	?	47	·	-8
C[C@H](CO)N1C[C@H](C)[C@@H](CN(C)Cc2ccc(C(=O)O)cc2)Oc2ccc(NS(=O)(=O)c3cn(C)cn3)cc2C1=O	-2%	-10	-4%	0	-3%	18
CCOC(=O)c1cnc(SCC(=O)Nc2cc(OC)cc(OC)c2)nc1N	8.2µM*	22	8.2µM*	36	12%	26
COc1ccc(-c2cc(C(=O)N3CC(C)CC(C)C3)c3ccccc3n2)cc1 (configuration not stated)	?	2	21µM*	?	28µM*	-2
CCc1noc(C)c1C(=O)Nc1ccccc1N1CCOCC1	?	-3	?	20	?	17
CN(Cc1ccccc1)c1cc2c(c3c1ccn3C)C1CCC2C1 (configuration not stated)	?	6	?	-14	-6%	-12
C#CCNC(=O)C[C@@H]1C[C@@]2(C(=O)OC)CCCCC=C2N(CCc2ccc(OC)c(OC)c2)C1=O	?	10	?	18	1%	25
CCn1c(=O)cc(SCC(=O)Nc2cccc(C)n2)c2ccccc21	?	-19	?	-24	-20%	-6
COc1ccc(SCCN2CC[C@@H](C(C)(C)C)CCC2=O)cc1	?	-16	16µM*	20	-2%	-18
COC(=O)CC1C(=O)NCCN1C(=O)CSc1nc2ccc([N+](=O)[O-])cc2s1 (configuration not stated)	6%	1	-7%	-17	·	9
COc1ccc(NC(=O)c2ccc(N3C(=O)C4CC=C(Cl)CC4C3=O)cc2)cc1 (configuration not stated)	-26%	-3	29µM*	41	-3%	-24
COc1ccc(Nc2cc(C)nc3nc(C)nn23)cc1Cl	-18%	-8	-13%	-21	0%	0
SMILES	DT40 TDP1 CPT	D3 ag	TDP1 cell noCPT	IL1B secr inh	ClpP mod	D3 antag
O=C(Nc1ccccc1Cl)c1cc(S(=O)(=O)N2CCCCC2)ccc1N1CCOCC1	?	-11	23µM*	-23	-13%	-4
COc1ccccc1C1CC(=O)Nc2cc3c(cc21)OCCO3 (configuration not stated)	5.2µM*	15	5.2µM*	42	2%	20
Cc1nc([N+](=O)[O-])c(Br)n1CC(=O)c1ccccc1	18µM*	0	8.2µM*	?	-3%	22
Cc1c(C(=O)N(Cc2cccc(F)c2)C2CCS(=O)(=O)C2)oc2cc(Br)ccc12 (configuration not stated)	?	-3	18µM*	·	-10%	·
Cc1nn(Cc2cccc(C(=O)N3CCCC(C)C3)c2)c(C)c1[N+](=O)[O-] (configuration not stated)	?	8	?	4	-1%	1
CCc1nc(SCC(=O)N2c3ccccc3CC2C)c2c(C)c(C)sc2n1 (configuration not stated)	9.2µM*	19	10µM*	?	-3%	52
O=C(NC1CCCCC1)C(c1ccccc1)N(Cc1ccc2c(c1)OCO2)C(=O)c1cnsn1 (configuration not stated)	21µM*	-2	?	-61*	-2%	?
COc1ccc(NC(=O)C2CCN(C(=O)[C@@H]3Cc4ccccc4CN3)CC2)cc1	-2%	-3	2%	48	-1%	1
Cc1cccc(NC(=O)CCNC(=O)c2ccc(Br)cc2)c1C	8%	-2	-16%	20	·	0
CCN1c2ccccc2NC2N=C(OC)C(c3ccccc3)C21 (configuration not stated)	12µM*	-9	13µM*	43	-3%	-23
CCN(CC)c1ccc(NC(=O)c2cccn2-c2nnc(N3CCCCC3)s2)c(C)c1	5.2µM*	-3	5.8µM*	·	0%	·
CCOC(=O)[C@H]1[C@H]2COc3ccc(Br)cc3[C@@H]2N2C(=O)c3c(C)cc(C)cc3NC(=O)[C@@]12C	?	12	?	?	-1%	-2
Cc1cccc(NC(=O)c2cccc(OC(=S)N3CCOCC3)c2)c1	?	22	15µM*	17	·	12
Cc1[nH]oc(=O)c1N=Nc1ccc2[nH]c(=O)[nH]c2c1	-14%	7	-17%	-1	-7%	-66*
COc1ccc(CC(=O)O/N=C(\N)c2ccncc2)cc1OC	-29%	-6	?	4	1%	-19
CNc1ccc(-c2ccccc2OC)cn1	8%	0	-5%	-7	5%	11
COc1ccc(C(=O)C(CCC(CNC(C)(C)C)C(=O)c2ccc(OC)cc2)CNC(C)(C)C)cc1 (configuration not stated)	5.2µM*	-17	5.2µM*	-101*	28µM*	-55*
COc1ccc2cc(C(=O)C3CCCN(C(=O)/C=C/c4ccccn4)C3)ccc2c1 (configuration not stated)	?	20	21µM*	-13	·	25
COc1ccc(Cn2c(=S)[nH]c3cc(C(=O)N4CCN(c5ccccc5)CC4)ccc3c2=O)cc1	?	9	?	60	0%	2
O=C1CCCC2=C1C(c1ccc(Cl)cc1)C1C(=O)c3ccccc3C1=N2 (configuration not stated)	?	-9	?	-55*	-3%	-21
